The record followed here is PubChem BioAssay.

Assay [1] deals with Plasmodium falciparum Sir2 (PF13_0152, Sir2A). Briefly: Plasmodium falciparum Sir2A binding compounds – biochemical, small-molecule microarray, 635 nm fluorescence, primary screen (AID 1098).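 Also: score merges spot fluorescence intensity with its signal-to-noise ratio.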 The following applies: fluorescence 635 nm, higher = more signal.
Assay [2] can be described thus: probe aDKK1 binding to arrayed compounds – biochemical, biotinylated probe, 635/667 nm fluorescence, primary screen (AID 1099).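 Also: score merges 667nm spot fluorescence with signal to noise across triplicate slides.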 Conditions: small-molecule microarray, higher = more signal.
Assay [3] in a line: probe aCHRDL2 binding to arrayed compounds – biochemical, biotinylated probe, 635/667 nm fluorescence, primary screen (AID 1100). Conditions: small-molecule microarray, higher = more signal.
Assay [4] is described as follows: change in splice reporter luminescence, either direction, cell-based, HEK293, spliceosome inhibition project, primary screen (AID 1101).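 Also: HEK293 cells carrying a splicing-competent luciferase reporter gene; test concentration not given here.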 Conditions: HEK293 splicing luciferase reporter, 24 h, higher = more signal, called active from +8 up or from −8 down.
The target of assay [5] is Fibroblast growth factor 10 (Homo sapiens) (UniProt O15520). Briefly: compounds binding fibroblast growth factor 10 – biochemical, small-molecule microarray, 635 nm fluorescence, primary screen (AID 1102). The following applies: FGF10 binding, fluorescence 635 nm, higher = more signal.
The subject of assay [6] is glycogen synthase kinase-3 (GSK3A per assay name; protocol says GSK3B). Briefly: compounds binding glycogen synthase kinase-3 – biochemical, small-molecule microarray, 635 nm fluorescence, GSK3A, primary screen (AID 1103). Also: the record names both GSK3A and GSK3B. Conditions: fluorescence 635 nm, higher = more signal.
Assay [7] addresses Epidermal growth factor receptor (Homo sapiens) (UniProt P00533). The assay is described as follows: compounds binding epidermal growth factor receptor – biochemical, small-molecule microarray, 635 nm fluorescence, primary screen (AID 1104).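 Also: score merges 667 nm emission intensity with spot signal to noise over triplicate slides.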 The following applies: EGFR binding, higher = more signal.
The target in assay [8] is Follistatin-related protein 3 (Homo sapiens) (UniProt O95633). Briefly: compounds binding follistatin-related protein 3 – biochemical, small-molecule microarray, 635 nm fluorescence, primary screen (AID 1105).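 Also: score merges emission near 667 nm and signal to noise per printed spot across three slides.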 The following applies: FSTL3 binding, higher = more signal.
Assay [9] deals with Dickkopf-related protein 1 (Homo sapiens) (UniProt O94907). The assay is described as follows: small molecules binding DKK1 protein – biochemical, small-molecule microarray, 635 nm fluorescence scan, primary screen (AID 1106).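 Also: score merges emission near 667 nm with signal to noise over three replicate slides.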 The following applies: higher = more signal.
Assay [10] concerns Inhibin beta A chain (activin A). Briefly: small molecules binding activin A – biochemical, small-molecule microarray, 635 nm fluorescence scan, primary screen (AID 1107).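 Also: mouse activin A protein probed at 4.33 µg/mL on printed slides; score merges bound-protein fluorescence near 667 nm with spot signal-to-noise.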 Conditions: INHBA, higher = more signal.
For assay [11], the system named is Human papillomavirus type 1a protein E7 (residues 44-93). The assay is described as follows: small molecules binding HPV E7 44-93 – biochemical, small-molecule microarray, residues 44-93, 635 nm fluorescence, primary screen (AID 1108).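 Also: E7 fragment applied at 1 µg/mL in TBST for 1 h at 4 C; score combines spot fluorescence with its signal to noise ratio.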 Conditions: fluorescence 635 nm, higher = more signal.
Assay [12] in a line: hepatitis C replication reporter changes, two-sided – Huh7 cells, luciferase reporter, HCV replication inhibitor project, primary screen (AID 1109).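 Also: huh7 hepatoma cells harbouring a luciferase neomycin HCV replicon reporter; luciferase luminescence as measure of HCV replicon replication; test concentration not given here.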 Conditions: Huh7 HCV replicon luciferase reporter, 48 h; higher = more signal.
The target of assay [13] is Left-right determination factor 2 (Homo sapiens) (UniProt O00292). The assay is described as follows: small molecules binding LEFTY2 protein – biochemical, small-molecule microarray, 635 nm fluorescence scan, primary screen (AID 1110). Conditions: higher = more signal.
Assay [14] deals with Calmodulin-1 (Homo sapiens) (UniProt P0DP23). Briefly: small molecules binding calmodulin-1 with EGTA – biochemical, small-molecule microarray, Cy5-labelled CALM1, profiling panel (AID 1111).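 Also: labelled calmodulin applied in Tris saline Tween buffer holding calcium plus EGTA and DTT.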 The following applies: Cy5-CALM1 binding fluorescence, higher = more signal.
For assay [15] the target is unchanged. The assay is described as follows: small molecules binding Ca-loaded calmodulin-1 – biochemical, small-molecule microarray, Cy5-labelled CALM1, plus calcium, artefact control for SMM control-protein annotation, profiling panel (AID 1112).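 Also: score merges spot fluorescence with signal to noise from triplicate slides.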 The following applies: Cy5-CALM1 binding fluorescence, higher = more signal.
Assay [16] is described as follows: probe aWnt5a binding to arrayed compounds – biochemical, biotinylated probe, 635/667 nm fluorescence, primary screen (AID 1113).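 Also: score merges 667 nm fluorescence intensity with signal-to-noise per printed feature.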 Conditions: small-molecule microarray, higher = more signal.
Assay [17] can be described thus: probe aShh binding to arrayed compounds – biochemical, biotinylated probe, 635/667 nm fluorescence, primary screen (AID 1114).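 Also: probe is biotin-labelled aShh protein from a stem cell growth factor screen; measures binding of labelled protein to compounds printed on the slide; score merges feature fluorescence at 667 nm with signal-to-noise.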 Conditions: small-molecule microarray, higher = more signal.
The nature of assay [18]: probe aNog binding to arrayed compounds – biochemical, biotinylated probe, 635/667 nm fluorescence, primary screen (AID 1115).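 Also: probe is biotinylated aNog protein used at 0.15 µg/mL for 1 h at 4 C; z-score combines 667 nm fluorescence of each spot with its signal to noise.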 Conditions: small-molecule microarray, higher = more signal.
In assay [19] the target is Torsin-1A-interacting protein 1 (Homo sapiens) (UniProt Q5JTV8). The assay is described as follows: compound microarray binding of lysate hLAP1 – cell lysate, small-molecule microarray, COS7 lysate, 635/667 nm fluorescence, primary screen (AID 1116). Conditions: 635 nm fluorescence, higher = more signal.
Assay [20] deals with Alpha-bungarotoxin (Bungarus multicinctus) (UniProt P60615). The assay is described as follows: compounds binding labelled alpha-BTX control protein – biochemical, small-molecule microarray, Alexa647 label, 635/667 nm fluorescence, artefact control for SMM control protein annotation, profiling panel (AID 1117). Conditions: alpha-BTX-A647 binding fluorescence, higher = more signal.

Activity calls are given as the source filed them.

Fibroblast growth factor 10 (Homo sapiens), sequence (O15520 whole entry, looked up): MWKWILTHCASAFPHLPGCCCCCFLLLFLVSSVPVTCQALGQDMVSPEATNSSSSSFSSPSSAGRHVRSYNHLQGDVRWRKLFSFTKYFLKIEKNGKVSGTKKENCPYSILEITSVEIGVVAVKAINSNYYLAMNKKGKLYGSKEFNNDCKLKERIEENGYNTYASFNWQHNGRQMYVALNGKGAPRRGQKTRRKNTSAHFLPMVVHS
Alpha-bungarotoxin (Bungarus multicinctus), sequence (P60615 whole entry, looked up): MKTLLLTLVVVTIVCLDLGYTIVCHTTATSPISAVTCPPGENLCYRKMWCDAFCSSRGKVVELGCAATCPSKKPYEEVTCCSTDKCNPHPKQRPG
Follistatin-related protein 3 (Homo sapiens), sequence (O95633 whole entry, looked up): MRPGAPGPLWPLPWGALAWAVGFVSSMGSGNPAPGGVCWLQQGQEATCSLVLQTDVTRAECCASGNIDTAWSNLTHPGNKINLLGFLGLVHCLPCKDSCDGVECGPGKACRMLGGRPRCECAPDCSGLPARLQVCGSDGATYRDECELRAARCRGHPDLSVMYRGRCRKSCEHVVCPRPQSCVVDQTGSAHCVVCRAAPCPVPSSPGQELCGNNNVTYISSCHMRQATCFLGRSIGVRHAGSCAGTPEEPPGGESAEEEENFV
Dickkopf-related protein 1 (Homo sapiens), sequence (O94907 whole entry, looked up): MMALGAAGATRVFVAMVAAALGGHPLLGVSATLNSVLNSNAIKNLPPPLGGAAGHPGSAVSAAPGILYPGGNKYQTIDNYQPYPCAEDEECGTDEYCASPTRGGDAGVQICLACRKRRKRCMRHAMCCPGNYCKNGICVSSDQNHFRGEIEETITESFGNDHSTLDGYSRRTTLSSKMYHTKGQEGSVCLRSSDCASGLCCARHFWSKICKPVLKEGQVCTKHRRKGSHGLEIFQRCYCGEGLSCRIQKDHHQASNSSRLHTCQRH
Epidermal growth factor receptor (Homo sapiens), sequence (P00533 whole entry, looked up): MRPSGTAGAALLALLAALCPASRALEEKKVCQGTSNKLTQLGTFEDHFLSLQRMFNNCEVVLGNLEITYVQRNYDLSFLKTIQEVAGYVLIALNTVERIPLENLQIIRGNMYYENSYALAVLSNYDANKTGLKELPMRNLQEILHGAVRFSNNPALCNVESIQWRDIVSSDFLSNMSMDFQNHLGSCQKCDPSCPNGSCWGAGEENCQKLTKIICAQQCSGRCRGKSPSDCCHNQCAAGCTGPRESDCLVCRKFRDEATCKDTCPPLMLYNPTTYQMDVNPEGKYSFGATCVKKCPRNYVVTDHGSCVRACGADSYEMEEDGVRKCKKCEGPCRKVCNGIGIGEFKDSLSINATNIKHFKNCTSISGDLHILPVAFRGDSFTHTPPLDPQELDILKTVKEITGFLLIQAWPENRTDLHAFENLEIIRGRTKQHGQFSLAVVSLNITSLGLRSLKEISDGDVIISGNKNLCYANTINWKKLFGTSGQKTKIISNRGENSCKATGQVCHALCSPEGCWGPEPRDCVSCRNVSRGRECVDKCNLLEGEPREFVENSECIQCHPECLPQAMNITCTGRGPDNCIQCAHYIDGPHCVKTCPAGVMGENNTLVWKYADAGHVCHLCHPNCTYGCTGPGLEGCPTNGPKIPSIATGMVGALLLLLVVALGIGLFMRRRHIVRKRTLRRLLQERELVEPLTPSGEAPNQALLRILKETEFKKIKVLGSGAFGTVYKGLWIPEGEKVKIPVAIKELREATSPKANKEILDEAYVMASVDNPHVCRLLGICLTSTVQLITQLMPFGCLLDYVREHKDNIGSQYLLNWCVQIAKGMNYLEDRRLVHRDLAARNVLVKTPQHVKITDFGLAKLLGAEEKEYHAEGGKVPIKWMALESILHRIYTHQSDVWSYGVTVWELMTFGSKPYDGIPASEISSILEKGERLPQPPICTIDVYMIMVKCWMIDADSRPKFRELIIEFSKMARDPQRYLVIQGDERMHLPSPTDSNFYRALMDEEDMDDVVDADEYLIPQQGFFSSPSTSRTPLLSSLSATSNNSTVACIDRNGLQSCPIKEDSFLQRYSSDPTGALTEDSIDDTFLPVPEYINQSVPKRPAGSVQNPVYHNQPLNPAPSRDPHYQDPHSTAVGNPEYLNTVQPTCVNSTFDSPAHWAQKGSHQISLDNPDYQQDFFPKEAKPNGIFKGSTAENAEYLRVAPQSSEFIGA
Torsin-1A-interacting protein 1 (Homo sapiens), sequence (Q5JTV8 whole entry, looked up): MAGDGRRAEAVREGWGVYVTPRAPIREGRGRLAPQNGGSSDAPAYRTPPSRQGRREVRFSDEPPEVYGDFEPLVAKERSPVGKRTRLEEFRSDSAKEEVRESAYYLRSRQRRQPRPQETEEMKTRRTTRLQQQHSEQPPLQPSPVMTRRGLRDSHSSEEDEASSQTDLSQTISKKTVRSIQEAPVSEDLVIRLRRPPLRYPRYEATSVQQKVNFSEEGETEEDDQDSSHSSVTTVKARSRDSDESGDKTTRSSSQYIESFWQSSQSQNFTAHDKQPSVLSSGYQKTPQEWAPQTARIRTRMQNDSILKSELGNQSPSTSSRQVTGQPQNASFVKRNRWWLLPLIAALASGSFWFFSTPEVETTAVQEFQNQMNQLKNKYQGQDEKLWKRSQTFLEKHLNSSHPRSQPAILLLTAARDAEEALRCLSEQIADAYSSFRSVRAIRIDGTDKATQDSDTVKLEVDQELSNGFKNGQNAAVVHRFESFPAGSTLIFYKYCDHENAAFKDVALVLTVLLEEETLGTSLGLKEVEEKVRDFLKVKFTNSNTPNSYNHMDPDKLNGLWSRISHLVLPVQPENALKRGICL
Left-right determination factor 2 (Homo sapiens), sequence (O00292 whole entry, looked up): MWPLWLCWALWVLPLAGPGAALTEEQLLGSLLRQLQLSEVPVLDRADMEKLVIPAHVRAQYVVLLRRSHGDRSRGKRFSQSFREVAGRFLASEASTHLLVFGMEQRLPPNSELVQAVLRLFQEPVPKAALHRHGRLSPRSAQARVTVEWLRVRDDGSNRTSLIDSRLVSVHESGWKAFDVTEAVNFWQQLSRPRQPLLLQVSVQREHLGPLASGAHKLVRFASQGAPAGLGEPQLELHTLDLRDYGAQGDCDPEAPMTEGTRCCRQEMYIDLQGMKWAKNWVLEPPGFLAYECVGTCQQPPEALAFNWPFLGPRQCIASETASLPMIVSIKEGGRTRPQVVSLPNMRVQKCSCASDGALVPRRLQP

For the compound `CCCC[C@H]1OB(O)C[C@H]2C1=C(COC)C[C@H]1C(=O)N(Cc3ccccc3)C(=O)[C@H]12`, the composite z-score in assay [1] is -0.0105; in assay [2], 0.0752; in assay [3], -0.0346; in [5] it was 0.78; in [6], 0.261; in assay [7] it was 0.013. Further, the composite z-score was 1.1 in [8]; 0.0988 in [9]; 0.223 in assay [10]; -0.0721 in assay [11]; 0.313 in assay [13]; 0.188 in [14]. Besides, the composite z-score in [15] is -0.0421; in assay [16], -0.0327; in [17] it was -0.0904; in [18] it was 0.0649; in assay [19], 0.25; in assay [20] it was 0.526. Moreover, the values for the z-score in [4] and in assay [12] were -1.27 (inactive) and 0.202, respectively.

Turning to `O=[N+]([O-])c1ccc(C[n+]2ccc3ccc(O)cc3c2)o1`, the composite z-score in assay [1] was 0.595; in assay [2], 0.174; in [3] it was -0.144; in assay [5], 0.297; in [6], 0.314; in [7], 0.219. Moreover, the composite z-score in assay [8] is 0.42; in [9], 0.0242; in assay [10], 0.618; in assay [11] it was -0.0611; in assay [13] it was -0.0338; in assay [14], 1.01. The composite z-score in assay [15] is 0.287; in assay [16], -0.0435; in [17] it was 0.673; in assay [18], -0.206; in [19], -0.314; in [20] it was 2.53. For the same compound, the z-score in assay [4] is -0.0287 (inactive); in [12], -0.95.

For `C=CCC(OC(C)=O)[C@@H]1[C@@H](N(Cc2cc3ccccc3o2)C(=O)Cc2ccc(F)cc2)c2cc(OCCCO)ccc2N1C(=O)c1ccc(-c2ccccc2)cc1` (stereo not given in full), the composite z-score in assay [1] is -0.271; in assay [2], -0.168; in assay [3] it was 0.512; in [5] it was -0.251; in assay [6] it was -0.708; in assay [7], -0.162. The composite z-score in [8] is -0.346; in assay [9], 0.0578; in [10] it was 1.18; in [11], -0.524; in [13], -0.159; in assay [14], -0.302. Moreover, the composite z-score in assay [15] was 1.14; in [16], -0.154; in [17] it was 0.0141; in assay [18], 0.389; in assay [19], -0.467; in assay [20], 0.208. Further, the z-score in assay [4] was -1.05 (inactive); in assay [12] it was 0.591.

As for `CC(C)[Si](OCCCNS(=O)(=O)c1ccc(Br)cc1)(C(C)C)C(C)C`, the composite z-score in assay [1] turned out to be 0.373; in assay [2] it was 0.526; in assay [3], 0.0951; in assay [5], 0.831; in assay [6], 1.18; in assay [7] it was 0.742. Moreover, the composite z-score in assay [8] was 0.753; in assay [9] it was 0.673; in assay [10], -0.415; in assay [11] it was 0.186; in assay [13], 0.76; in assay [14], 1.19. The composite z-score was -0.371 in assay [15]; 0.037 in assay [16]; -0.0553 in assay [17]; 0.0379 in assay [18]; 0.928 in assay [19]; -0.249 in [20]. For the same compound, the z-score is -0.619 (inactive) in assay [4] and -2.89 in assay [12].

As to `COc1cc2c(cc1OC)CN(C(=O)[C@H]1[C@@H]3C(=O)O[C@@H](c4ccccc4)[C@@H](c4ccccc4)N3[C@@H](c3ccccc3OCCO)[C@]13C(=O)Nc1ccc(C#CC4(O)CCCCCC4)cc13)CC2`, the composite z-score in assay [1] is 1.6; in [2] it was 0.329; in assay [3], 0.453; in assay [5] it was 1.06; in assay [6], 1.3; in assay [7], 0.525. In addition, the composite z-score was 0.564 in assay [8]; 0.693 in assay [9]; 0.113 in assay [10]; -0.178 in assay [11]; 0.519 in assay [13]; 1.16 in assay [14]. Besides, the composite z-score is -0.407 in assay [15]; 0.0676 in [16]; 0.0684 in [17]; -0.356 in assay [18]; 1.02 in [19]; 1.83 in assay [20]. For the same compound, the results for the z-score in assay [4] and in assay [12] were -1.16 (inactive) and -2.36, respectively.

Turning to `CC(C)[Si](OCC[C@H]1O[C@]2(C(=O)N(Cc3ccccc3)c3ccccc32)[C@@H](C)[C@@H]1[Si](C)(C)O)(C(C)C)C(C)C`, the composite z-score in [1] was 0.54; in [2] it was -0.0907; in assay [3] it was -0.0768; in assay [5], -0.189; in assay [6] it was -0.922; in assay [7] it was -0.102. The composite z-score in assay [8] was -0.0398; in assay [9], 0.0477; in assay [10] it was 0.438; in [11], 0.161; in assay [13], -0.261; in [14], 0.214. Further, the composite z-score in [15] is 0.3; in assay [16], -0.216; in assay [17] it was 0.0204; in assay [18], 0.0073; in assay [19], 0.153; in assay [20] it was -0.513. Moreover, the z-score in [4] was 0.467 (inactive); in assay [12], -1.22.
